Compound activity as filed in PubChem.
Luciferase inh – firefly luciferase inhibition; P08659; purified firefly luciferase, luminescence, 8 min; Potency, µM (titrated, usually from 57.1 µM), without a hit: at the highest dose activity change, negative = inhibition, actives largely listed as inhibitors; AID 411; 72,000 compounds, 2.2% hits; active = well fitted inhibition curve with a large enough effect; inconclusive = small, poorly fitted or top-dose-only effect; note: % is set by controls: 0 for no effect and ±100 for the full control effect; nearly all actives have a fitted effect of over 40% in size
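Here, luciferase activity is measured as luminescence following an 8 min room-temperature reaction at 10 uM ATP, pH 7.2. Every library sample is titrated.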
GBA mod – alters purified human glucocerebrosidase activity; P04062; 48,000 compounds, 1.1% hits; purified enzyme, resorufin glucoside fluorescence (screen aimed at inhibitors), 20 min; Potency, µM; in the data active = potency below about 15 µM; inconclusive = mostly about 16 µM to 33 µM;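 note: the screen sought inhibitors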
Target sequence (P04062 whole entry, looked up): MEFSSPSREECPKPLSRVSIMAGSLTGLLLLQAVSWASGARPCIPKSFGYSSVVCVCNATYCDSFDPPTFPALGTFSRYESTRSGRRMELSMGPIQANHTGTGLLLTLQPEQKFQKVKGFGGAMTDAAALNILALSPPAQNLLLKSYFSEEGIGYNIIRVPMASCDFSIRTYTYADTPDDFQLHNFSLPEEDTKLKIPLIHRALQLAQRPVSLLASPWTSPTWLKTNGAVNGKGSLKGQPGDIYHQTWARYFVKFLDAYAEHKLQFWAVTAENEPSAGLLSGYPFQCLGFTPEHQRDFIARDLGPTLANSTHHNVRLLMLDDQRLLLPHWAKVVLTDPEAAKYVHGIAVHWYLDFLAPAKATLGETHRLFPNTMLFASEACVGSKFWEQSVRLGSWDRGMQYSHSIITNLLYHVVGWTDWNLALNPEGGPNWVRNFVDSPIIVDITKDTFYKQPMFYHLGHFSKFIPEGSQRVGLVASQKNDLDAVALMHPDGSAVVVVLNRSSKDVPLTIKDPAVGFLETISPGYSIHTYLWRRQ
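Compounds titrated against 0.2 nM normal enzyme, 30 uM resorufin beta-D-glucopyranoside substrate, citrate/phosphate buffer with taurocholate and tween-20, pH 5.9. Reaction ran 20 min at room temperature; fluorescence (Ex 548/Em 600) gave AC50.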
PK Bst – alters activity of Bacillus stearothermophilus pyruvate kinase; Potency, µM; 51,000 compounds, 1.2% hits; purified pyruvate kinase, luminescence ATP production; ribose 5-phosphate activator present at AC10; AID 361; in the data active = potency below about 11 µM; inconclusive = mostly about 12 µM to 25 µM;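 the screen sought inhibitors and activators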;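 note: scaled between full activation by ribose 5 phosphate and full inhibition by luteolin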
Starred values were filed as active, the others as inactive; i = inactive; ? = inconclusive; / = no result shown; [ ] = remark or other dose. In the library only some 3.4% were active in any assay of this set; here they are far more common. Potency is the fitted concentration of half-maximal effect.

SMILES | Luciferase inh | GBA mod | PK Bst
COc1ccccc1CN1CC[C@@]2(CCCN(S(=O)(=O)c3ccccc3)C2)C1 | 0%[11.4 µM] | / | /
COCCNC(=O)c1ccccc1-c1nc(-c2ccccc2OC)no1 | -10% | >77 | >57
CNC(=O)c1cc(C)c(-c2ccccc2)s1 | -3% | >77 | /
O=C(OCc1nc2ccccc2s1)C1CCN(S(=O)(=O)c2cccs2)CC1 | 32µM* | >77 | >57
O=C(Nc1ccccc1O)c1ccccc1O | 20µM* | / | /
O=C(Nc1ccccc1)N1CCC(c2ccccc2)C1 (stereo not drawn) | 16µM* | >77 | /
Cc1noc(/C=C/N(C)C)c1S(=O)(=O)N1CCCC(C(=O)NCc2ccc(F)cc2)C1 (stereo not drawn) | -1% | / | /
Cc1sc(NC(=O)c2ccc(Cl)s2)c(C(N)=O)c1C | 10µM* | >77 | /
CCCC(=O)Nc1ccc(OC[C@@H](O)CNC(C)C)c(C(C)=O)c1 | 3%[25.5 µM] | / | /
CCCS(=O)(=O)NCCc1csc(-c2cccnc2)n1 | -1% | / | /
O=C1CCCC/C1=C\Nc1ccc(Cl)cn1 | -7% | 14* | >57
O=C(O)[C@H]1CN[C@H](C(=O)O)C1 | 0% | / | /
Cc1cc(-c2ccc(N3C(=O)CCC3=O)c(C)c2)ccc1N1C(=O)CCC1=O | 16µM* | / | /
Cc1noc(C)c1-c1nc(NCc2cccs2)c2ccccc2n1 | -3%[2.29 µM] | / | /
CCOC(=O)CC1=C(C(=O)OCC)C(c2cc(OC)c(OC)cc2OC)C(C#N)=C(N)O1 (stereo not drawn) | 2%[25.5 µM] | / | >26
CO[C@@H]1/C=C\O[C@]2(C)Oc3c(C)c(O)c4c(O)c(c(/C=N\N5CCN(C)CC5)c(O)c4c3C2=O)NC(=O)/C(C)=C\C=C/[C@H](C)[C@H](O)[C@H](C)[C@H](O)[C@H](C)[C@H](OC(C)=O)[C@@H]1C | -1%[11.4 µM] | / | /
O=C1CCCC/C1=C\Nc1ccc(O)cc1 | -3% | >77 | >11
Cn1c(-c2ccccc2)cnc1SCc1nc2ccccc2c(=O)[nH]1 | 5µM* | >77 | i
CN(C(=O)C1CCN(S(=O)(=O)c2cccs2)CC1)C1CCCCC1 | 3% | 13* | >57
CS(=O)(=O)N1CCC2(CCN(Cc3ccc(C#N)cc3)CC2)CC1 | 0%[11.4 µM] | / | /
C[n+]1cc2c3c(ccc2c2ccc4cc5c(cc4c21)OCO5)OCO3 | 13µM* | / | /
CCC(=O)N1CCN(c2ccc(NC(=O)c3cc4ccccc4o3)cc2Cl)CC1 | -8% | 3.2* | >57
COc1cccc(Nc2ncc3nc(CCc4ccccc4)c(=O)n(Cc4cccs4)c3n2)c1 | 1%[11.4 µM] | / | /
Cc1ccc(-c2ccc(OCC(=O)N3CCOCC3)cc2)cc1 | 13µM* | >77 | /
Fc1ccccc1N1CCN(c2nc3ccccc3n3nnnc23)CC1 | 0% | 13* | /
SMILES | Luciferase inh | GBA mod | PK Bst
C=C1C(=O)O[C@H]2C[C@@]3(C)CCCC(=C)[C@@H]3C[C@H]12 | -7%[11.4 µM] | / | /
Cc1nc(NCc2ccccn2)c2ccccc2n1 | -5% | >77 | >57
N#Cc1ccccc1NC(=O)c1ccccc1OCC(=O)NCc1ccco1 | 4% | >77 | >57
O=C(c1cc(C(F)(F)F)cc(C(F)(F)F)c1)N1CCC2(CC1)CN(c1ccccn1)C2 | -2%[11.4 µM] | / | /
Cc1ccnc(NS(=O)(=O)c2ccc(N=[N+]=[N-])cc2)n1 | 2%[11.4 µM] | / | /
O=C1c2ccccc2S(=O)(=O)N1CC(O)Cn1ccc2ccccc21 (stereo not drawn) | 1% | >77 | >57
O=C(Nc1ccc(OC(=O)c2ccco2)cc1)c1ccco1 | 13µM* | >77 | i
COc1ccc(-n2c(=O)cnc3cnc(N4CCNCC4)nc32)cc1 | 0%[11.4 µM] | / | /
COc1ccc(Cl)cc1-c1nc(-c2ccncc2)no1 | 0% | >77 | >57
COc1ccc(C(=O)NCCc2nnc(SCc3nc4ccccc4c(=O)[nH]3)n2C)cc1 | 0% | >77 | >57
CC(=O)c1cc2ccccc2oc1=O | -2%[25.5 µM] | / | /
COc1ccccc1Nc1nc(N)nc(CSc2ncccn2)n1 | 0% | >77 | >57
Cc1cc(C(=O)CN2C(=O)c3ccccc3S2(=O)=O)c(C)n1-c1ccccc1 | 7.9µM* | >77 | ?
NC(=O)c1ncn([C@@H]2O[C@@H](CO)[C@@H](O)[C@H]2O)n1 | -1% | / | /
CNc1ncncc1-c1c(C)noc1C | -1%[2.29 µM] | / | /
COc1ccc2nc(N3CCCC3)[nH]c2c1 | -5% | ? | >11
Cc1ccc(-c2nc3ccccc3c(=O)n2CCN2CCOCC2)cc1 | 2% | >77 | >57
NS(=O)(=O)c1ccc(Nc2nc(-c3ccc(O)cc3)cs2)cc1 | -3% | >77 | ?
C=CCNc1nc(N2CCCC2)nc2ccccc12 | -1% | 11* | /
CN(C)c1ncnc2ccc(-c3ccc4c(c3)OCO4)cc12 | -2%[2.29 µM] | / | /
O=C(Nc1cccc(NC(=O)c2nccc3ccccc23)c1)c1ccco1 | 13µM* | >77 | i
Cc1cccc(NC(=O)c2cnc3sccn3c2=O)c1 | 10µM* | / | /
CCN(CC)c1ccc(NC(=O)c2cncc(Br)c2)cc1 | -25% | ? | >57
COc1ccc(NC(=O)N2CCCc3ccccc32)cc1 | -2% | / | /
COc1ccc(-n2nc3cc(C)c(NC(=O)CC(C)C)cc3n2)cc1 | 0% | / | /
SMILES | Luciferase inh | GBA mod | PK Bst
COc1ccc(NC(=O)N2CCCC3(CCN(C(=O)c4cccn4C)CC3)C2)cc1 | 2%[11.4 µM] | / | /
COC(=O)c1cc(-c2ccc3c(c2)OCO3)nc2ccccc12 | -17% | / | /
COc1ccc(CCN(C)CCCOc2ccc(S(=O)(=O)c3[nH]c4ccccc4c3C(C)C)cc2)cc1OC | 1% | / | /
c1cnc2c(SCc3ccc(-c4nnco4)cc3)cccc2c1 | -14% | >77 | 2.4*
CN(C)c1ccc(-c2nc(NCCc3cnc[nH]3)c3ccccc3n2)cc1 | 0.79µM* | / | /
COc1ccc2[nH]cc(CCNc3ccnc(-c4ccccc4Cl)n3)c2c1 | 0%[2.29 µM] | / | /
COc1ccc(-n2nc3cc(C)c(NC(=O)c4cccnc4)cc3n2)cc1 | 2.5µM* | >77 | 9.6*
COc1ccccc1-c1noc(-c2cc(OC)c(OC)c(OC)c2)n1 | -2% | / | >57
O=C(CNC(=O)c1ccco1)OCC(=O)c1ccc2c(c1)CCCC2 | 2µM* | >77 | >57
COc1ccccc1-c1ccc2ncnc(N(C)C)c2c1 | 3%[2.29 µM] | / | /
c1csc(CNc2nc(-c3ccc4c(c3)OCO4)nc3ccccc23)c1 | -1%[2.29 µM] | / | /
C[C@@]12CC[C@H]3[C@H](CC=C4C[C@@H](O)CC[C@@]43C)[C@@H]1CC[C@@H]2N(CCO)CCO | 3%[11.4 µM] | / | /
Cc1[nH]c2ccccc2c1-c1cc(-c2cc(-c3c(C)[nH]c4ccccc34)nc(N)n2)nc(N)n1 | 4%[11.4 µM] | / | /
COc1ccc(C2C(C(=O)NCCN3CCOCC3)c3ccccc3C(=O)N2C2CCCCC2)cc1 (stereo not drawn) | 0% | 14* | >57
COc1ccc(N2CCN(C(=O)CNC(=O)Cn3c(C)cc4ccccc4c3=O)CC2)cc1 | 3% | >77 | >57
CN(C)Cc1ccccc1-c1ccc2ncnc(N3CCOCC3)c2c1 | 0%[2.29 µM] | / | /
O=C1NC(=S)S/C1=C1\Sc2ccccc2N1CCCS(=O)(=O)O | 1% | >77 | 7.7*
COCCn1c(=O)c(-c2ccc(F)cc2)nc2cnc(Oc3ccc(OC)cc3)nc21 | -2%[11.4 µM] | / | /
Cc1nnc(NC(=O)c2ccccc2F)s1 | 0% | 7.9* | >57
CC(=O)O[C@H]1CC[C@@]2(C)[C@@H](CC[C@@]3(C)[C@H]2C(=O)C=C2[C@H]4C[C@](C)(C(=O)OCCN5CCCCC5)CC[C@]4(C)CC[C@@]23C)C1(C)C | 2%[11.4 µM] | / | /
O=C(COc1ccccc1O)Nc1ccc(Cl)cc1 | -3% | >77 | 11*
O=C1Nc2ccccc2C1=Nc1cccc2ncccc12 | 0%[11.4 µM] | / | /
COc1ccc(CC(=O)Nc2cccc(-c3nnc(-c4cccc(C)c4)o3)c2)cc1OC | ? | 11* | /
